Reference: PubChem BioAssay (EPA / NIEHS)
Inconclusive results are not listed. Active and inactive are the calls of the source. The calls were made as follows, unless noted: active = hit-call score of the fitted dose curve at least 0.9, where 1 is the maximum; inactive = score below 0.9.

How the values were obtained:
[1] = TOX21_p53_BLA_p2_viability: Viability Assessment in the Tox21 HCT-116 p53 Agonism Beta-lactamase Assay, Phase 2 (AID 2283591; active = hit-call score of the fitted dose curve at least 0.9, where 1 is the maximum;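 also: actives lower the ATP signal meaning cytotoxicity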)
Method in brief: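 HCT-116 p53-bla cells (4000/well) rested 5 h at 37C, then received compounds in DMSO (217-fold dilution) for 16 h at 37C, 5% CO2. After the CCF4 read, CellTiter-Glo was added; ATP luminescence was read after 30 min at room temperature.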

[2] = target: Cellular tumor antigen p53 (Homo sapiens) (UniProt P04637); test: TOX21_p53_BLA_p2_ratio: Tox21 HCT-116 p53 Agonism Beta-lactamase Assay, Ratio, Phase 2 (AID 2283592; active = hit-call score of the fitted dose curve at least 0.9, where 1 is the maximum)
Sequence of Cellular tumor antigen p53 (Homo sapiens) (P04637 whole entry, looked up): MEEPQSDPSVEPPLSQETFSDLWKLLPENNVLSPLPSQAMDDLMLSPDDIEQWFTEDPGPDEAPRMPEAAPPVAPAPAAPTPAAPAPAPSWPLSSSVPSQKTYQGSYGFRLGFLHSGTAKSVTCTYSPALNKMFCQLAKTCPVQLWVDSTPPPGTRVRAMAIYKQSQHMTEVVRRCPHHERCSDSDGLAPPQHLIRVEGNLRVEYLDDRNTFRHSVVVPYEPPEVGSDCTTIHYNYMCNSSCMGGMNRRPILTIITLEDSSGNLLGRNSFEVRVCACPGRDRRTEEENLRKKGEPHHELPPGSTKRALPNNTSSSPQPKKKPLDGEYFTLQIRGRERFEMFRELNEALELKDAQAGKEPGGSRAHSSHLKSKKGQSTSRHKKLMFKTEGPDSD
Method in brief: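 First, HCT116 reporter cells settle for 5 h at 37C. Next, DMSO compound solutions are pinned in (217-fold dilution) and left 16 h. Finally, CCF4-AM substrate is loaded 2 h at room temperature and the 460/530 nm ratio read.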

[3] = TOX21_p53_BLA_p4_viability: Viability Assessment in the Tox21 HCT-116 p53 Agonism Beta-lactamase Assay, Phase 4 (AID 2283597; active = hit-call score of the fitted dose curve at least 0.9, where 1 is the maximum;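 also: hits lower the luminescence signal meaning cytotoxicity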)
Method in brief: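 4000 HCT116 cells per well; 5 h attachment; compounds from DMSO, 217-fold dilution; 16 h at 37C. Then CCF4-AM, 2 h RT, followed by CellTiter-Glo, 30 min RT, luminescence. Decrease = cytotoxicity.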

[4] = TOX21_p53_BLA_p5_viability: Viability Assessment in the Tox21 HCT-116 p53 Agonism Beta-lactamase Assay, Phase 5 (AID 2283600; active = hit-call score of the fitted dose curve at least 0.9, where 1 is the maximum)
Method in brief: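 Decreased CellTiter-Glo luminescence denotes lost viability. Exposure: 16 h at 37C, 5% CO2, with compounds from DMSO stocks diluted 217-fold in wells of 4000 cells.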

[5] = target: Cellular tumor antigen p53 (Homo sapiens) (UniProt P04637); test: TOX21_p53_BLA_p4_ratio: Tox21 HCT-116 p53 Agonism Beta-lactamase Assay, Ratio, Phase 4 (AID 2283601; active = hit-call score of the fitted dose curve at least 0.9, where 1 is the maximum)
Method in brief: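 HCT116 cells carrying an inducible beta-lactamase reporter were plated at 4000 cells/well, rested 5 h, then exposed to compounds in DMSO (217-fold dilution) for 16 h at 37C. CCF4-AM substrate was loaded 2 h at room temperature; 460/530 nm emission ratio scored gain-of-signal versus DMSO.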

[6] = CCTE_Shafer_MEA_dev_firing_rate_mean: CCTE's Neural Network Formation Assay for Mean Firing Rate, Shafer Lab (AID 2284031)
Method in brief: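 Read-out: spike count/recording length, averaged over active electrodes, then AUC across days 5, 7, 9, 12. Rat cortical cultures on MEA; continuous 12-day exposure, media and treatment renewed DIV 5, 9; DMSO baseline.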

[7] = CCTE_Shafer_MEA_dev_per_burst_spike_percent: CCTE's Neural Network Formation Assay for Percent of Spikes in a Burst, Shafer Lab (AID 2284032)
Method in brief: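 Value is trapezoidal AUC over recordings on days 5, 7, 9 and 12 of the well-mean fraction of spikes falling in single-electrode bursts; rat cortical cultures exposed continuously from plating, treatment renewed DIV 5 and 9, fitted downward against DMSO.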

[8] = CCTE_Shafer_MEA_dev_active_electrodes_number: CCTE's Neural Network Formation Assay for Number of Active Electrodes, Shafer Lab (AID 2284040; active = hit-call score of the fitted dose curve at least 0.9, where 1 is the maximum)
Method in brief: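 Developing rat cortical networks on MEAs, exposed DIV 0–12. Value is the AUC of active-electrode counts (≥5 spikes/min) from days 5, 7, 9, 12, relative to DMSO.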

[9] = CCTE_Shafer_MEA_dev_burst_rate: CCTE's Neural Network Formation Assay for Burst Rate, Shafer Lab (AID 2284042)
Method in brief: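 Developmental network assay measuring how 12-day exposure of rat cortical neuron cultures alters bursting on extracellular MEA recordings. Values are AUC of well-mean burst rate across four recording days, relative to DMSO vehicle.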

[10] = CCTE_Shafer_MEA_dev_bursting_electrodes_number: CCTE's Neural Network Formation Assay for Number of Bursting Electrodes, Shafer Lab (AID 2284043; active = hit-call score of the fitted dose curve at least 0.9, where 1 is the maximum)
Method in brief: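 Counted: electrodes with burst rate ≥1 per 2 min in each well. Cells: primary rat cortex, 1.5 x 10^5/well, on 16-electrode MEA wells. Exposure: DIV 0–12, compound renewed DIV 5 and 9. Recording days 5, 7, 9, 12; AUC vs DMSO baseline.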

[11] = CCTE_Shafer_MEA_dev_per_burst_interspike_interval: CCTE's Neural Network Formation Assay for Burst Interspike Interval, Shafer Lab (AID 2284044)
Method in brief: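 Primary rat cortical neurons on 48-well MEA plates, exposed from day 0 through day 12, treatment renewed at DIV 5 and 9. Within-burst interspike interval recorded days 5, 7, 9, 12, well-averaged, summarised as AUC; negative fit versus DMSO.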

[12] = CCTE_Shafer_MEA_dev_burst_duration_mean: CCTE's Neural Network Formation Assay for Mean Burst Duration, Shafer Lab (AID 2284045)
Method in brief: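 Network-formation assay in primary rat cortical neurons; treatment spans twelve days of development. Mean burst duration per well is integrated by trapezoidal AUC and fitted in the loss-of-signal direction against DMSO baseline.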

[13] = CCTE_Shafer_MEA_dev_interburst_interval_mean: CCTE's Neural Network Formation Assay for Mean Interburst Interval, Shafer Lab (AID 2284046);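 also: well-mean interburst interval of bursting electrodes as AUC over four recording days; curve fitted for decrease in interburst interval relative to DMSO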
Method in brief: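 Network formation assay in primary rat cortical cultures, exposed from DIV 0 to 12. Mean interburst interval per well, integrated as AUC over four recordings.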

[14] = CCTE_Shafer_MEA_dev_network_spike_number: CCTE's Neural Network Formation Assay for Number of Network Spikes, Shafer Lab (AID 2284048);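 also: synchronized bursts across electrodes counted on days 5 7 9 12 and integrated as AUC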
Method in brief: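 Extracellular recordings from 16-electrode wells track network formation in rat cortical cultures under continuous treatment from plating. The endpoint is network spike number, expressed as AUC across DIV 5–12 relative to DMSO vehicle.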

[15] = CCTE_Shafer_MEA_dev_network_spike_peak: CCTE's Neural Network Formation Assay for Mean Number of Electrodes in Network Spike, Shafer Lab (AID 2284049)
Method in brief: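 Continuous 12-day exposure of rat cortical cultures, starting at plating, on MEA plates. Endpoint: electrodes participating in network-spike peaks, AUC across DIV 5–12, DMSO as negative control.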

[16] = CCTE_Shafer_MEA_dev_spike_duration_mean: CCTE's Neural Network Formation Assay for Mean Spike Duration, Shafer Lab (AID 2284051);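 also: mean network spike duration pooled as area under curve over DIV 5 to 12 recordings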
Method in brief: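 With DMSO as baseline, loss of mean network spike duration was scored from extracellular recordings of rat cortical neurons on MEA plates. Exposure spanned plating to DIV 12; the four recording days were collapsed into one AUC value.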

[17] = CCTE_Shafer_MEA_dev_network_spike_duration_std: CCTE's Neural Network Formation Assay for Standard Deviation of Network Spike Duration, Shafer Lab (AID 2284052);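 also: area under curve of spike duration SD across recording days 5 to 12; hits are decreases in network spike duration SD versus DMSO vehicle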
Method in brief: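 Developing networks of rat cortical neurons were exposed over twelve days in vitro on 48-well MEA plates. Trapezoidal AUC of recordings (DIV 5–12) was analysed for signal loss relative to DMSO vehicle.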

[18] = CCTE_Shafer_MEA_dev_per_network_spike_spike_number_mean: CCTE's Neural Network Formation Assay for Mean Number of Spikes in a Network Spike, Shafer Lab (AID 2284053)
Method in brief: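 First, rat cortical cells (1.5 x 10^5/well) were seeded onto MEA wells; second, dosing began at plating and was refreshed on DIV 5 and 9; finally, network-spike spike counts across DIV 5–12 were summarized as AUC.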

[19] = CCTE_Shafer_MEA_dev_per_network_spike_spike_percent: CCTE's Neural Network Formation Assay for Percent of Spikes in a Network Spike, Shafer Lab (AID 2284054)
Method in brief: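 Developing networks of rat cortical neurons are dosed at day 0 and recorded extracellularly four times up to day 12. The endpoint is the area under the curve of percent spikes in network spikes, fitted in the negative direction relative to DMSO.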

[20] = CCTE_Shafer_MEA_dev_LDH: CCTE's Lactate Dehydrogenase Assay for Cytotoxicity in the Neural Network Formation Assay, Shafer Lab (AID 2284068; active = hit-call score of the fitted dose curve at least 0.9, where 1 is the maximum;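 also: exposure for twelve days from plating with re-dosing on DIV 5 and 9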)
Method in brief: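 Developing rat cortical networks on MEA plates are exposed to compound for 12 days from plating. LDH activity is measured spectrophotometrically, with DMSO as baseline.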

[21] = UKN5_HCS_SBAD2_neurite_outgrowth: University of Konstanz (UKN) Leist Lab Neurite Outgrowth Assay in human iPSC-derived immature Dorsal Root Ganglia Neurons (UKN5) (AID 2284070); settings: actives raise or lower the signal
Method in brief: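 Cryopreserved SBAD2 peripheral neurons were seeded at 100.000 cells/cm2 in N2-S/KSR medium containing CHIR99021, SU5402 and DAPT, then exposed to compounds for 24 h. Neurite area from calcein-AM high-content imaging was fitted bidirectionally against DMSO.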

[22] = CCTE_Shafer_MEA_dev_mutual_information_norm: CCTE's Neural Network Formation Assay for Mutual Information Normalization, Shafer Lab (AID 2284091)
Method in brief: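 Exposure of primary rat cortical neurons began at plating and ran to DIV 12, with full media and treatment renewal after DIV 5 and 9 recordings. Mutual information AUC (DIV 5–12) was analysed for loss versus DMSO.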

[23] = CCTE_Shafer_MEA_dev_correlation_coefficient_mean: CCTE's Neural Network Formation Assay for Mean Correlation Coefficient, Shafer Lab (AID 2284093)
Method in brief: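 Extracellular firing from rat cortical networks on 48-well MEAs, DMSO-referenced, negative fitting direction. Compound present from plating to DIV12; mean pairwise correlation per well integrated over DIV5–12 recordings by trapezoidal AUC.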

[24] = UKN4_HCS_LUHMES_neurite_outgrowth: University of Konstanz (UKN) Leist Lab Neurite Outgrowth Assay in human LUHMES cells (UKN4) (AID 2284206); settings: actives raise or lower the signal
Method in brief: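 Read-out: calcein-AM neurite area by high-content fluorescence imaging, with Hoechst H-33342 viability counterstain, after 24 h chemical exposure of day-2 differentiated LUHMES cells. Activity fitted bidirectionally against DMSO baseline.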

[25] = CCTE_Mundy_HCI_Cortical_Synap_Neur_Matur_NeuriteSpotCountPerNeuriteLength: CCTE's Synaptogenesis and Neurite Maturation Assay in rat cortical cells for Neurite Spot Count per Neurite Length, Mundy Lab (AID 2284210)
Method in brief: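 Neurite-associated synapse density (synaptophysin puncta per unit neurite length) is measured by fluorescence high-content imaging in rat cortical cultures treated from DIV 7 and fixed at DIV 12, with DMSO as negative control.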

[26] = CCTE_Mundy_HCI_Cortical_NOG_NeuriteLength: CCTE's Neurite Outgrowth Assay in rat cortical cells for Neurite Length, Mundy Lab (AID 2284213)
Method in brief: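 First, rat primary cortical cells were plated and, 2 h later, given test chemical as a 1/10 dilution. Finally, βIII-tubulin immunostaining enabled automated imaging of neurite length.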

[27] = CCTE_Mundy_HCI_Cortical_Synap_Neur_Matur_NeuriteLength: CCTE's Synaptogenesis and Neurite Maturation Assay in rat cortical cells for Neurite Length, Mundy Lab (AID 2284214)
Method in brief: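 Read-out: high-content imaging of MAP2-labelled neurites, with synaptophysin and Hoechst co-stain, in rat cortical cultures fixed at DIV 12. Activity fitted in positive direction relative to DMSO baseline.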

[28] = CCTE_Mundy_HCI_Cortical_Synap_Neur_Matur_NeuriteSpotCountPerNeuron: CCTE's Synaptogenesis and Neurite Maturation Assay in rat cortical cells for Neurite Spot Count per Neuron Count, Mundy Lab (AID 2284215)
Method in brief: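 Rat primary cortical cultures given AraC at DIV 5, dosed from DIV 7 to DIV 12 with media change. Fixed, stained for MAP2, synaptophysin and Hoechst; neurite-associated synaptophysin puncta per neuron quantified by high-content imaging versus DMSO.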

[29] = CCTE_Mundy_HCI_Cortical_Synap_Neur_Matur_SynapseCount: CCTE's Synaptogenesis and Neurite Maturation Assay in rat cortical cells for Synapse Count, Mundy Lab (AID 2284218)
Method in brief: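 Read-out: synapse number per neuron, automated high-content imaging of fixed cells immunostained for MAP2 and synaptophysin plus Hoechst nuclei. Rat primary cortical cultures, AraC at DIV 5, chemical dosing DIV 7–12. Positive-direction fit relative to DMSO.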

[30] = CCTE_Mundy_HCI_Cortical_Synap_Neur_Matur_CellBodySpotCount: CCTE's Synaptogenesis and Neurite Maturation Assay in rat cortical cells for Cell Body Spot Count, Mundy Lab (AID 2284223)
Method in brief: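 Primary rat cortical cultures, AraC added at DIV 5; dosed DIV 7 through DIV 12 […]. Fixed, stained for MAP2 and synaptophysin with Hoechst; cell body-associated synaptophysin puncta per neuron counted by high-content imaging, loss vs DMSO.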

[31] = UKN4_HCS_LUHMES_cell_viability: Viability Assessment in the University of Konstanz (UKN) Leist Lab Neurite Outgrowth Assay in human LUHMES cells (UKN4) (AID 2284232)
Method in brief: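 Day-2 differentiated LUHMES, 30000 cells/well, dosed ~30 min–2 h post-seeding; 24 h treatment incl. staining; Hoechst H-33342 + calcein-AM at 23.5 h; HCS imaging; DMSO-normalized, bidirectional fit.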

[32] = UKN2_HCS_IMR90_cell_viability: Viability Assessment in the University of Konstanz (UKN) Leist Lab Neural Crest Cell Migration Assay in human induced IMR90 Pluripotent Stem Cells (UKN2) (AID 2284233);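 also: viability of neural crest cells differentiated from IMR90 iPSC measured by calcein-AM fluorescence imaging; cells exposed to compound for 24 h after a 24 h migration phase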
Method in brief: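 cMINC format, iPSC-derived neural crest (IMR90); 24 h migration (EGF/FGF, N2-S), then 24 h toxicant. Calcein-AM/H-33342 stain 30 min; fluorescence intensity by HCS; DMSO-normalised, bidirectional fitting.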

[33] = CCTE_Mundy_HCI_hNP1_Casp3_7: CCTE's Caspase-Glo 3/7 Assay in human neuroprogenitor cells for Apoptosis, Mundy Lab (AID 2284240)
Method in brief: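 Neuroepithelial-lineage stem cells from WA09 embryonic cells were treated with chemicals after 40–44 h of culture. Twenty-four hours later, caspase-3/7 activation was detected luminescently after a 30 min room-temperature reagent step, with DMSO as baseline.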

Measured: outcome

COC(=O)[C@H]1[C@@H](OC(=O)c2ccccc2)C[C@@H]2CC[C@H]1N2C
inactive: all assays above
